Assay outcomes deposited in PubChem BioAssay by National Center for Advancing Translational Sciences (NCATS).
RORg inh – blocks mouse ROR gamma transcriptional activity. Drosophila S2 Gal4-RORgamma UAS-luciferase reporter, 20 h. Potency, µM (highest dose often 53.6 µM), usual class: inhibitors. 5.4% of 310,000 active; further: nearly all actives have a fitted effect of over 60% in size
Target sequence (P51450 whole entry, looked up, the tested form may be a part): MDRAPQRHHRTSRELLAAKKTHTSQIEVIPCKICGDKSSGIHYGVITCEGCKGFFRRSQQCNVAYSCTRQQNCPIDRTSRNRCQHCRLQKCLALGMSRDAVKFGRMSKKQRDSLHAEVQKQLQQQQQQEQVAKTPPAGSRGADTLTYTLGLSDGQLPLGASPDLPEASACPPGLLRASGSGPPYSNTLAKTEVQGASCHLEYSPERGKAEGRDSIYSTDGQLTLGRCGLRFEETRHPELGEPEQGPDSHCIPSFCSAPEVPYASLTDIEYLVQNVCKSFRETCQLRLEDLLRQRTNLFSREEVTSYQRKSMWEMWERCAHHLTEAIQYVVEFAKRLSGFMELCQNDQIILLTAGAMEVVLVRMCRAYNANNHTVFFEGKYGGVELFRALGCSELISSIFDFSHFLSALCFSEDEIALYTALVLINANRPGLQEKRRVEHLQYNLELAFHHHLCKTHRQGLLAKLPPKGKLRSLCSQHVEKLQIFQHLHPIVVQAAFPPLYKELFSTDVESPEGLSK
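Luciferase reporter read in Schneider cells carrying Gal4-RORγ (mouse) and UAS-Photinus luciferase; cells given compound 1 h before 700 uM copper sulfate induction, then incubated 20 h at ambient temperature.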
ATXN viability – reduces viability in counter-screen for ATXN expression inhibitors | S2 cells (HEK-293 line with an ATXN2-luciferase reporter) viability, CellTiter-Fluor protease fluorescence, 24 h | Potency, µM (top dose mostly 56.7 µM), actives largely listed as cytotoxic | 0.49% of 400,000 active | AID 651635; further: nearly all actives have a fitted effect of over 40% in size
HepG2 tox – counter-screen for TGF-b inhibitors: cytotoxicity in HepG2 cells; 0.76% of 410,000 active; Potency, µM (doses to about 46.1 µM), usual class: cytotoxic; HepG2 CAGA-GFP viability, ATP luminescence, 18 h
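CellTiter-Glo luminescence gave cytotoxicity after 18 hours at 37 degrees C. The cells were HepG2 CAGA-GFP in 1% FBS DMEM, stimulated with 500 pg/mL TGF-beta after compound addition. %Activity was normalised to no-cell wells (complete cell-killing) and DMSO (no toxicity), and curves were fitted and classified.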
ATXN2 expr inh – inhibitors of ATXN2 expression; HEK-293 ATXN2-luciferase reporter, luminescence, 24 h; 0.72% of 360,000 active; Potency, µM (highest dose often 57 µM), actives largely listed as inhibitors; further: nearly all actives have a fitted effect of over 55% in size
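ATXN2-luciferase reporter cells (luciferase flanked by upstream and downstream ATXN2 gene portions) were treated 24 h at 37 °C with compounds at up to 57 uM. SteadyGlo luminescence gave expression; GF-AFC fluorescence gave viability.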
TGFb SMAD3 inh – TGF-b pathway inhibition; HepG2 CAGA-GFP TGF-b/SMAD3 reporter, GFP fluorescence, 18 h; TGF-beta stimulated, 500 pg/mL final; AID 588855; Potency, µM (highest dose often 46.1 µM), actives largely listed as inhibitors; 1.2% of 410,000 active; further: nearly all actives have a fitted effect of over 65% in size
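First, reporter cells (HEPG2 CAGA-GFP) rested 2 h at 37 degrees C. Next, compounds were pinned in and TGF-beta added to 500 pg/mL final. After 18 h, GFP was imaged per cell and summed per well.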
VP16 counter – counter-screen for ROR gamma inhibitors: Gal4-VP16 reporter | Drosophila S2 Gal4-VP16 UAS-luciferase, luminescence, 20 h | Potency, µM (titrated, usually from 53.6 µM), usual class: inhibitors | 3.5% of 310,000 active | AID 2546;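 further: Gal4-VP16 expression switched on by copper sulfate through the metallothionein promoter; nearly all actives have a fitted effect of over 50% in size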
Numbers stand for hits; 0 = inactive; ? = inconclusive; - = no result given; ! = repeats disagree; [ ] = remark or other dose. Rows were chosen to be rich in hits. Some 6.3% of all compounds tested hit in one or more screens of this group. The call rests on the fitted dose curve; in most records, active means well fitted curve in the direction sought with a large enough effect; inconclusive means small, poorly fitted or top-dose-only effect, or another doubt; inactive means no such curve, though single readings can be large; an effect the other way counts as inactive or inconclusive.

SMILES | RORg inh | ATXN viability | HepG2 tox | ATXN2 expr inh | TGFb SMAD3 inh | VP16 counter
CN1CC(CNC(=O)OCc2ccccc2)CC2c3cccc4c3c(cn4C)CC21 (stereo not drawn) | 16µM | - | - | - | - | ?
C[C@]12CC[C@H]3[C@@H](CCC4=CC(=O)CC[C@@]43C)[C@H]1CC[C@H]2OC(=O)CCC1CCCC1 | - | - | - | 0 | - | -
COC(=O)C1(C)C=C2C(=C(C)C(=O)C2C)CN1 (stereo not drawn) | 0 | - | - | - | - | 0
CC(C)[C@H](CO)Nc1nc(Nc2cccc(Cl)c2)c2ncn(C(C)C)c2n1 | 14.1µM | - | - | ? | - | 0
COc1ccc(C[C@@H]2NC[C@H](O)[C@@H]2OC(C)=O)cc1 | 0.32µM | - | - | - | - | 0.04µM
O=c1c2ccccc2[nH]c(=S)n1-c1ccc(Br)cc1 | 0.891µM | 0 | 0 | 0 | 0 | 1.41µM
COc1cc(/C=C2\C(=O)NC(=O)N(c3ccccc3)C2=O)cc(OC)c1OC | ? | 0 | 0 | 0 | 0 | 0
CC(C)[C@H]1C(=O)N[C@H](CO)Cc2c[nH]c3cccc(c23)N1C | - | - | - | 0 | - | -
COc1cccc(C(c2nnnn2-c2ccc3c(c2)OCCO3)N2CCC(n3c(=O)[nH]c4ccccc43)CC2)c1OC (stereo not drawn) | - | 0 | 12.6µM | 15.8µM | ? | -
Cc1c(C(=O)NCc2nccs2)cnn1-c1ncc2c(n1)-c1ccccc1CC2 | - | 0 | - | - | - | -
COP(=O)(OC)O/C(=C\Cl)c1cc(Cl)c(Cl)cc1Cl | 0 | - | - | - | - | ?
CC(C)Oc1cc(-n2c(=S)[nH]c3ccccc3c2=O)c(Cl)cc1Cl | 2.8µM | 0 | 0 | 0 | ? | 5µM
CCOC(=O)[C@]12Cc3cc(Cl)ccc3[C@H]1N(Cc1ccccc1)C(=O)c1cc(OC)ccc12 | - | 12.6µM | - | 17.8µM | - | -
CCc1ccc(N2C(=O)NC(=O)/C(=C\C=C\c3ccco3)C2=O)cc1 | 0 | 10µM | 0 | - | ? | 0
CN(C)C(=O)Nc1cccc(C(F)(F)F)c1 | 0 | - | - | - | - | 0
CCCCOCC1CO1 (stereo not drawn) | 0 | - | - | - | - | 0
CC1CC(C)CC(C)C(O)C(C#N)=CC=CCC(C2CCCC2C(=O)O)OC(=O)CC(O)C(C)C1 (stereo not drawn) | - | ? | 0 | 0.75µM | ? | -
CCOC(=O)[C@]12Cc3cc4ccccc4cc3[C@H]1N(Cc1ccccc1)C(=O)c1ccccc12 | - | 20µM | - | ? | - | -
O=C1NC[C@H](CCCCN2C[C@@H](Cc3ccccc3)N(CC3CCCCC3)C(=O)C2=O)N(CCC2CCCCC2)C1=O | - | ? | - | 0 | - | -
COc1cc(C[C@@H](C)N)c(OC)cc1C | - | ? | - | 0 | - | -
CCCBr | 0 | - | - | - | - | 0
C=CC(=O)OCC | 0 | - | - | - | - | 0
CCn1ccnc1CN1CCCC(C(=O)c2cc(C)c(OC)c(C)c2)C1 (stereo not drawn) | 2.5µM | 0 | 0 | - | ? | 11µM
Cc1ccc(OP(=O)(Oc2ccc(C)cc2)Oc2ccc(C)cc2)cc1 | 0 | - | - | - | - | 0
CCCn1cc2c3c(cccc31)C1CC(C)CN(C)C1C2 (stereo not drawn) | 0 | - | - | - | - | 0
SMILES | RORg inh | ATXN viability | HepG2 tox | ATXN2 expr inh | TGFb SMAD3 inh | VP16 counter
C[N+](=O)[O-] | 0 | - | - | - | - | 0
COc1ccc(-n2nc(C(=O)NCC(=O)N3CCC4(CC3)OCCO4)c3ccccc3c2=O)c(OC)c1 | 6.3µM | 0 | 0 | 0 | 0 | 10µM
CN1C(=O)CCS(=O)(=O)[C@H]1c1ccc(Cl)cc1 | ? | - | - | - | - | 0
Cn1cnc([N+](=O)[O-])c1Sc1ccc([N+](=O)[O-])cc1 | 11.2µM | ? | 0 | 0 | 0 | ?
CC(C)c1ccc(N2C(=O)NC(=O)/C(=C/C=C/c3ccco3)C2=O)cc1 | 0 | - | 0 | 28.2µM | ? | 12.6µM
O=C(O)CCC(CP(=O)(O)O)C(=O)O (stereo not drawn) | 0 | - | - | - | - | 0
Cn1nc(C(C)(C)C)cc1C(=O)N1CCCCC1c1cc(C(=O)Nc2ccc(F)c(Cl)c2)no1 (stereo not drawn) | - | 0 | 0 | 0 | ? | -
Cc1ccc([N+](=O)[O-])cc1C | 0 | - | - | - | - | 0
COc1ccc(CN2C(=O)NC(=O)/C(=C/c3ccc(OC)c(OC)c3OC)C2=O)cc1 | 0 | 0 | 0 | 0 | 0 | 1.26µM
CC(=O)Nc1ccc(CC(=O)N2CCN(Cc3ccccc3)CC2)cc1 | 0 | 0 | 0 | 0 | 0 | 0
N#Cc1ccc(/C=C/C(=O)O)cc1 | 0 | 0 | 0 | - | 0 | 0
O=C(/C=C/c1ccccc1)C1C(=O)c2ccccc2C1=O | ? | 0 | 0 | 0 | 0 | 8.91µM
CCOC(=O)c1c(-n2c(C)cc(C=C3C(=O)NC(=O)NC3=O)c2C)sc2c1CCCC2 | 0 | 0 | 0 | ? | 0 | 0
Ic1ccccc1CN[C@@H]1C2CCN(CC2)[C@@H]1C(c1ccccc1)c1ccccc1 | - | 22µM | 11µM | ? | ? | -
C[n+]1c(-c2ccccc2)c2cc(N)ccc2c2ccc(N)cc21 | ? | 15.8µM | 0 | 7.08µM | 4.47µM | 12.6µM
CCCCCCCC/C=C\CCCCCCCC(=O)OC[C@@H](COP(O)(O)=S)OC | 0 | - | - | - | - | 0
CN1CCc2cc3c(c4c2C1Cc1ccccc1-4)OCO3 (stereo not drawn) | ? | 0 | 0 | 0 | ? | 0
C=C(C)[C@@]12OC3(c4ccccc4)O[C@@H]1[C@@H]1[C@@H]4O[C@]4(CO)[C@@H](O)[C@]4(O)C(=O)C(C)=C[C@H]4[C@@]1(O3)[C@H](C)[C@H]2OC(=O)/C=C/C=C/c1ccccc1 | 0 | - | - | - | - | 0
CCOC(=O)[C@]12Cc3cc(Cl)ccc3[C@H]1N(CC(=O)OC)C(=O)c1ccccc12 | - | 7.9µM | - | 7.1µM | - | -
C#CCOCCOCCOCCNc1nc(N2CCN(C(=O)CCCCCCCCCCNC(=O)[C@H]([C@@H](C)CC)n3cc(CCCCN=C(N)N)nn3)CC2)nc(N2CCN(C(=O)CCCCCCCCCCNC(=O)[C@H](CO)n3cc(CCCCCN)nn3)CC2)n1 | - | 16µM | 0 | 28µM | ? | -
COc1cc(-n2c(=S)[nH]c3ccccc3c2=O)c(Cl)cc1Cl | 2.8µM | ? | 0 | 0 | ? | 5.6µM
COC(C)(C)C | 0 | - | - | - | - | 0
COc1ccc(CN2C(=O)NC(=O)/C(=C/c3cc(OC)c(OC)c(OC)c3)C2=O)cc1 | 0 | 0 | 0 | 0 | 0 | 0
OC[C@@H]1[C@@H](O)[C@H](O)[C@H]2[C@@H](O)CCN21 | 0 | - | - | - | - | 0
Oc1cc(Cl)cc(Cl)c1 | 0 | - | - | - | - | 0
Cc1ccc(Cn2cc(C=O)c3ccccc32)cc1 | ? | ? | 0 | ? | 0.35µM | 0
CCOC(=O)[C@]12Cc3cc4ccccc4cc3[C@H]1N(Cc1ccccc1)C(=O)c1cc(OC)ccc12 | - | 31.6µM | - | 20µM | - | -
N#CCBr | 0 | - | - | - | - | 0
O=Cc1cn(Cc2ccc([N+](=O)[O-])cc2)c2ccccc12 | ? | 0 | 0 | ? | 2.2µM | ?
O=Cc1cn(Cc2ccc(F)cc2)c2ccccc12 | 0 | 0 | 0 | 14µM | 0.71µM | 0
